Records with an inconclusive call do not appear. Entries that show only a call come without a potency. A number with no mark means an inactive call. Activity calls are given as the source filed them. Unless noted, the call rests on the fitted dose curve; in most records, active means well fitted curve in the direction sought with a large enough effect in the repeat runs; inconclusive means weak or mixed curves; inactive means no such curve, though single readings can be large; an effect the other way counts as inactive or inconclusive. Numbered stars: 1 amine (or outer) side, 2 acyl side, 3 side chain; on linkers, the order of the positions; unused ones are H or OH. Bridge positions count the residues as written; N and C are the ends. Square brackets hold non-standard residues; d marks the D form. Peptide text beside a SMILES is read from it. I, II: the chains in the order shown. Actinocin(9to1) = Cc1c2oc3c(C)ccc(C(=O)[*:1])c3nc-2c(C(=O)[*:2])c(N)c1=O; NMeV = CN[C@H](C(=O)O)C(C)C; Sar = CNCC(=O)O
Assays:
[1] = Primary qHTS for small molecule stabilizers of the endoplasmic reticulum resident proteome: Secreted ER Calcium Modulated Protein (SERCaMP) assay (AID 1508630; active means well fitted curve in the direction sought with a large enough effect; an effect the other way counts as inactive or inconclusive)
Method in brief: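 The SH-SY5Y reporter protocol was run at 3 concentrations up to 38.3 uM (primary) or 11 concentrations (follow-up): 16 h compound, 100 nM thapsigargin for 4 h, then extracellular luciferase luminescence.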

[2] = A High-Content qHTS Against Drug Library for the Identification of Small Molecules that Inhibit DYT1 Early Onset Primary Dystonia-Associated Cell Pathology (AID 1645839; calls by dose curve; further: series mostly up to about 46 µM)
Method in brief: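 High-content imaging quantified EGFP-TorsinA mislocalization in HEK293-derived cells inducibly expressing DYT1 mutant torsinA, after 48 h exposure to compound given together with tetracycline induction. Cell count served as a toxicity channel alongside %pathology.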

[3] = molecular target: Cytochrome P450 2D6 (Homo sapiens) (UniProt P10635); assay: Cytochrome P450 family 2 subfamily D member 6 (CYP2D6) small molecule antagonists: luciferase biochemical (cell-free) qHTS assay (AID 1645840); further: nearly all actives have a fitted effect of over 55% in size; further: potency means the concentration at half of the fitted maximal effect
Method in brief: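 P450-Glo CYP2D6 system: proluciferin substrate converted by enzyme to luciferin, read by luminescence proportional to activity. Enzyme-substrate mix with compound 10 min at room temperature, then NADPH regeneration 1 h before detection reagent.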

[4] = molecular target: Cytochrome P450 2C9 (Homo sapiens) (UniProt P11712); assay: Cytochrome P450 family 2 subfamily C member 9 (CYP2C9) small molecule antagonists: luciferase biochemical (cell-free) qHTS assay (AID 1645842); further: nearly all actives have a fitted effect of over 55% in size; further: potency means the concentration at half of the fitted maximal effect
Method in brief: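 P450-Glo CYP2C9 system: proluciferin substrate with enzyme in mix containing 0.4% BSA, 10 min at room temperature, then NADPH regeneration solution added and incubated 1 h at 37C. Detection reagent stopped reaction; luminescence read after 20 min as RLU.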

Chain of Cytochrome P450 2D6 (Homo sapiens) (P10635 whole entry, looked up): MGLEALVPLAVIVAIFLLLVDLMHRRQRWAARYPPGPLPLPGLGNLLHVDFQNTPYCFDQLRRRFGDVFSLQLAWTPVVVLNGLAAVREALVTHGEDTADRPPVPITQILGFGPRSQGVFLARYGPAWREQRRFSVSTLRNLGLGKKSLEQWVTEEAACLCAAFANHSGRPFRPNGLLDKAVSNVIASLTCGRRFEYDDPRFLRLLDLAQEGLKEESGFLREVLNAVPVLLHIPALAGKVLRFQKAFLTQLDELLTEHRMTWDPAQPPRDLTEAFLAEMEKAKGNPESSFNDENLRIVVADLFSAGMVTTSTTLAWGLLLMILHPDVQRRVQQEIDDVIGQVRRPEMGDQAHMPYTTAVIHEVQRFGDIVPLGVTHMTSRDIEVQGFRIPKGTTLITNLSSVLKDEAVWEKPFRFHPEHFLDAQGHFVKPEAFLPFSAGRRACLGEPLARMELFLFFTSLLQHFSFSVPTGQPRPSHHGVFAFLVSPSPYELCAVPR
Chain of Cytochrome P450 2C9 (Homo sapiens) (P11712 whole entry, looked up): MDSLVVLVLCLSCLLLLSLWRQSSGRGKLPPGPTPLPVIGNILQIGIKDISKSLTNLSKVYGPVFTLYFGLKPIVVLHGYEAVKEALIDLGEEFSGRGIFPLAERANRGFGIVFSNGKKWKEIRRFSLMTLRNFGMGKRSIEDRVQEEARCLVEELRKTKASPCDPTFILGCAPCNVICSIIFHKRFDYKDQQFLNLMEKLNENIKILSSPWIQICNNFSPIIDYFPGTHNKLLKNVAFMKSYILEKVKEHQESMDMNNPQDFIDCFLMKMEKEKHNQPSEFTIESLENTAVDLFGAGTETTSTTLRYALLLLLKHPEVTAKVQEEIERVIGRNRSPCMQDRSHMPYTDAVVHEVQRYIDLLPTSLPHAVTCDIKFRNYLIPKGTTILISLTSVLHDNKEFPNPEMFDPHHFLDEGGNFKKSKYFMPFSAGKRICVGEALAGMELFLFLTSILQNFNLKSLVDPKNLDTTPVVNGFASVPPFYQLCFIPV

Row | Structure (SMILES) | Potency [1] | Potency [2] | Potency [3] | Potency [4]
1 | O=C(O)CNC(=O)c1ccccc1 | inactive | inactive | inactive | inactive
2 | CCOc1ccc2nc3cc(N)ccc3c(N)c2c1 | inactive | inactive | 15.5 µM (active) | inactive
3 | C[C@]12C=CC(=O)C=C1[C@@H](F)C[C@@H]1[C@@H]2[C@@H](O)C[C@@]2(C)[C@H]1CC[C@]2(O)C(=O)CO | inactive | inactive | inactive | inactive
4 | CC[N+](CC)(CCNC(=O)C(=O)NCC[N+](CC)(CC)Cc1ccccc1Cl)Cc1ccccc1Cl | inactive | inactive | 15.5 µM (active) | inactive
5 | COc1ccc(C2C(=O)c3ccccc3C2=O)cc1 | inactive | inactive | inactive | inactive
6 | Cc1c2oc3c(C)ccc(C(=O)N[C@@H]4C(=O)N[C@H](C(C)C)C(=O)N5CCC[C@H]5C(=O)N(C)CC(=O)N(C)[C@@H](C(C)C)C(=O)O[C@@H]4C)c3nc-2c(C(=O)N[C@@H]2C(=O)N[C@H](C(C)C)C(=O)N3CCC[C@H]3C(=O)N(C)CC(=O)N(C)[C@@H](C(C)C)C(=O)O[C@@H]2C)c(N)c1=O (I: T[dV]P[Sar][NMeV] / II: T[dV]P[Sar][NMeV]; ester I:1-I:C, II:1-II:C; linker I:N-II:N via Actinocin(9to1)) | inactive | inactive | inactive | inactive
7 | CCOC(=O)n1ccn(C)c1=S | inactive | inactive | inactive | inactive
8 | O=S1(=O)c2cccc3cccc(c23)N1CCCN1CCN(c2ccc(F)cc2)CC1 | inactive | inactive | 3.47 µM (active) | inactive
9 | CCCCc1nc(Cl)c(CO)n1Cc1ccc(-c2ccccc2-c2nn[nH]n2)cc1 | inactive | inactive | inactive | 2.68 µM (active)
10 | CC(O)C(=O)O (configuration not stated) | inactive | inactive | 12.3 µM (active) | inactive
11 | COC1=CC(=O)C[C@@H](C)[C@]12Oc1c(Cl)c(OC)cc(OC)c1C2=O | inactive | inactive | inactive | inactive
12 | CC(=O)Oc1ccc(C(c2ccc(OC(C)=O)cc2)c2ccccn2)cc1 | inactive | inactive | 15.5 µM (active) | 17.4 µM (active)
13 | Cc1onc(-c2c(Cl)cccc2Cl)c1C(=O)N[C@@H]1C(=O)N2[C@@H]1SC(C)(C)[C@@H]2C(=O)O | inactive | inactive | inactive | 20.4 µM (active)
14 | CN1C(CCl)Nc2cc(Cl)c(S(N)(=O)=O)cc2S1(=O)=O (configuration not stated) | inactive | inactive | inactive | inactive
15 | CCCCC1=NC2(CCCC2)C(=O)N1Cc1ccc(-c2ccccc2-c2nn[nH]n2)cc1 | inactive | inactive | inactive | 17.4 µM (active)
16 | CCN(CC)CCNC(=O)COc1ccc(Cl)cc1 | inactive | inactive | 13.8 µM (active) | inactive
17 | NC(=O)C(=O)N/N=C/c1ccc([N+](=O)[O-])o1 | inactive | inactive | 6.17 µM (active) | inactive
18 | CC(=O)OCC(=O)[C@@]12N=C(C)O[C@@H]1C[C@H]1[C@@H]3CCC4=CC(=O)C=C[C@]4(C)[C@H]3[C@@H](O)C[C@@]12C | inactive | inactive | inactive | inactive
19 | Cc1cccc(C)c1NC(=O)CN1CCN(CCCC(c2ccc(F)cc2)c2ccc(F)cc2)CC1 | inactive | inactive | 2.75 µM (active) | 19.5 µM (active)
20 | OC[C@H]1O[C@@H](n2cnc3c(=S)nc[nH]c32)[C@H](O)[C@@H]1O | inactive | inactive | inactive | 11 µM (active)
21 | C[C@]12C=CC(=O)C=C1CC[C@@H]1[C@@H]2[C@@H](O)C[C@@]2(C)[C@H]1CC[C@]2(O)C(=O)CO | inactive | inactive | inactive | inactive
22 | Cc1ncc(CSSCc2cnc(C)c(O)c2CO)c(CO)c1O | inactive | inactive | 7.76 µM (active) | 6.17 µM (active)
23 | Cc1c(C(C)C)c(=O)n(-c2ccccc2)n1C | inactive | inactive | inactive | inactive

Reference: PubChem BioAssay (NCATS)
